An excerpt weighted towards active compounds, which were near 8% of everything screened.
Lassa entry inh – Lassa virus entry inhibition | actives 1.2% (n = 300,000) | Lassa virus pseudotype entry inhibition, cell reporter | Potency, µM (highest dose often 37.9 µM), without a hit: top-dose activity change, negative = inhibition, usual class: inhibitors; calls by dose curve; tested in HEK293 cells; note: potency is the fitted concentration of half-maximal effect; % is set by controls: 0 for no effect and ±100 for the full control effect; nearly all actives have a fitted effect of over 50% in size
SARS PLP yeast – blocks SARS-CoV papain-like protease in a yeast assay. Potency, µM (titrated, usually from 32.9 µM), for inactives: at the highest dose activity, positive = growth rescue, actives largely listed as activators. actives 0.19% (n = 330,000). S. cerevisiae expressing SARS-CoV PLpro, growth rescue; calls by dose curve; note: potency is the fitted concentration of half-maximal effect; 0% is about no effect; nearly all actives have a fitted effect of over 55% in size
FMDV inh – antivirals against foot and mouth disease virus; FMDV antiviral cell-based qHTS; Potency, µM (titrated, usually from 57.9 µM), for inactives: top-dose activity change, negative = inhibition, usual class: inhibitors; actives 1.2% (n = 410,000); calls by dose curve; tested in HEK293T cells; note: read-out not given here; potency is the fitted concentration of half-maximal effect; % is set by controls: 0 for no effect and ±100 for the full control effect; nearly all actives have a fitted effect of over 45% in size
MARV entry inh – inhibitors of Marburg virus binding or cell entry. Potency, µM (highest dose often 37.8 µM), inactives show at the highest dose activity change, negative = inhibition, most hits filed as inhibitors. actives 1.8% (n = 300,000). Marburg virus pseudotyped entry inhibition, cell reporter. AID 540276; calls by dose curve; tested in HEK293 cells; note: potency is the fitted concentration of half-maximal effect; % is set by controls: 0 for no effect and ±100 for the full control effect
HCMV inh – blocks human cytomegalovirus replication. AID 1259415. activity change, negative = inhibition, % at 57.5 µM. HFF cells, HCMV-luciferase reporter, 72 h; hits give low values. actives 4.5% (n = 410,000); in the data active = activity change below about -60%; inconclusive = no clear call, values can overlap the other calls; inactive = above about -39%; note: % is set by controls: 0 for no effect and ±100 for the full control effect
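Steps: HFFs plated, 16 h 37C; compounds added; HCMV-luciferase added to MOI 1 PFU/cell; 72 h 37C; OneGlo reagent, 5 min room temperature; luminescence read, normalized to controls.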
HCV inh – HCV inhibition. Huh7.5.1 HCVcc-Cre infection, luciferase reporter, 44 h. Potency, µM (titrated, usually from 41.8 µM), inactives show at the top dose activity change, negative = inhibition, actives largely listed as inhibitors. actives 3.4% (n = 340,000). AID 651820; active = well fitted inhibition curve with a large enough effect; inconclusive = small, poorly fitted or top-dose-only effect, or another doubt; inactive = no such curve, though single readings can be large or run the other way; note: potency is the fitted concentration of half-maximal effect; % is set by controls: 0 for no effect and ±100 for the full control effect
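HCVcc-Cre virus at an moi near 0.5 was added right after compound to cells cultured 4 h from seeding (1,000 cells/well). Luciferase activity was determined 44 h later, 15 min after substrate addition at RT.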
* marks the source's active call; other numbers are inactive results; ? = inconclusive; nt = no result shown; [ ] = dose if it differs, or a comment.

SMILES	Lassa entry inh	SARS PLP yeast	FMDV inh	MARV entry inh	HCMV inh	HCV inh
COc1ccc(OC)c(C(=O)N(Cc2cc3cccc(C)c3nc2N2CCC(O)CC2)C2CC2)c1	nt	nt	1%	nt	nt	nt
NC(=O)c1ccc(NC(=O)C#Cc2ccccc2)cc1	2.2µM*	0%	-6%	4.5µM*	-103*	?
CCCSc1nc(-c2ccccc2)[nH]c1S(=O)(=O)c1ccc(C)cc1	-21%[46.1 µM]	nt	30%	?	-17	nt
CCN(CC)CCNC(=O)c1ccc(NC(=O)c2ccc(S(=O)(=O)N3CCCCCC3)cc2)cc1	6%	17%	9%	?	-32	10µM*
Cc1ccccc1C(=O)n1nc(-c2ccco2)nc1NCc1cccs1	-3%[46.1 µM]	nt	0%	12%[46.1 µM]	25	nt
Cc1ccc(S(=O)(=O)Nc2cccc(S(=O)(=O)N3CCCC3)c2)cc1C	-24%	4%	44%	-1%	-26	-22%
CCc1ccc(CN(C)C(=O)c2ccc3c(=O)n4c(nc3c2)CCC4)cc1	-6%	3%	-2%	-9%	-34	10%
CC1CCc2c(sc(NC(=O)c3cc4nc(-c5ccc(Cl)cc5)cc(C(F)(F)F)n4n3)c2C#N)C1 (stereo not drawn)	16%[46.1 µM]	nt	-6%	0%[46.1 µM]	-20	nt
CCn1cc(S(=O)(=O)c2cccc(C)c2)c(=O)c2cc(F)c(N3CCN(c4ccccc4)CC3)cc21	-2%[46.1 µM]	nt	-1%	nt	-12	nt
CCc1c(C(=O)Nc2ccccc2C(N)=O)csc1C	nt	-8%	20%	nt	66	-7%
CC1=C(c2ccc(C)cc2)S(=O)(=O)N(Cc2ccc(C(=O)Nc3ccc(C)c(F)c3)cc2)C1=O	?	nt	?	nt	-24	nt
COC(=O)c1ccc(CN2C[C@H](Sc3ccccn3)C[C@H]2C(=O)N(C)C)cc1	nt	nt	11%	nt	nt	nt
CC(C)C12CN3CC(C(C)C)(CN(C1)C3c1ccc(Cl)cc1)C2=O (stereo not drawn)	3%[46.1 µM]	nt	-22%	-5%[46.1 µM]	16	nt
CC1CCN(C(=O)c2ccc3c(c2)N(Cc2ccccc2F)C(=O)c2ccccc2S3(=O)=O)CC1	-25%[46.1 µM]	nt	17%	-9%[46.1 µM]	-5	nt
Cc1cccc(N2CCN(C(=O)COc3ccc4ccc(=O)oc4c3)CC2)c1C	nt	-22%	?	nt	?	11µM*
O=C(NCCS(=O)(=O)N1CCN(c2ccc(F)cc2)CC1)c1cccc(C(F)(F)F)c1	6%[46.1 µM]	nt	0%	nt	-17	nt
C=CCc1ccc(OCCCCN2CCC(C)CC2)c(OC)c1	?	-22%	-11%	15µM*	-30	?
O=C(Nc1nc(-c2ccc(Br)cc2)cs1)c1cccnc1	-2%	2%	-17%	-27%[46.1 µM]	-64*	-30%
CCc1nc(SCc2cc(=O)c3cc(F)ccc3[nH]2)n[nH]1	3%[46.1 µM]	nt	-7%	nt	3	nt
C=CC(=O)N1c2ccccc2Sc2ccc(NC(=O)OCC)cc21	?	nt	13µM*	?	-4	?
CCOc1ccc(-c2nc(CSCC(=O)NCc3ccc(C)cc3)c(C)o2)cc1	3%[46.1 µM]	nt	-5%	nt	-69*	nt
Cc1ccc(Nc2nc3nonc3nc2Nc2cccc(C(F)(F)F)c2)cc1Cl	?	nt	?	?	-100*	nt
Cc1cc(/C=C(/C#N)C(=O)O)c(C)n1CCC(C)C	8%	-12%	8%	15%	-68*	12%
Cc1cc(NC(=O)c2ccc([N+](=O)[O-])o2)ccc1NC(=O)c1ccco1	nt	-22%	-7%	nt	-85*	?
O=C(Nc1nnc(CSCc2ccc(F)cc2)s1)c1cccc([N+](=O)[O-])c1	-24%	-8%	40µM*	-17%	-4	8%
Cc1ccc(S(=O)(=O)CC2CSc3nc(N)cc(=O)n32)cc1 (stereo not drawn)	18%	?	0%	-2%	4	9%
CCc1noc(C)c1C(=O)Nc1nc(-c2ccc(OC)c(OC)c2)cs1	?	nt	18µM*	?	-26	?
CC(=O)N1CCc2c(sc(NC(=O)c3ccc([N+](=O)[O-])o3)c2C(N)=O)C1	nt	nt	-2%	nt	-101*	nt

Screening data as filed in PubChem.
